Source: the antibiotic and cytotoxicity screens of Wong et al. (2023)
The campaign covered roughly 39,000 compounds. About 500 (1.3%) were called active. What follows is part of a selection rich in actives, with near analogues and random picks from the rest.

Each compound was assayed on S. aureus RN4220 (assay: growth inhibition call (relative growth <= 0.2)). Details: 50 µM.

Growth inhibition call, inactive:
COc1ccc(NC(=O)N(C)C[C@@H]2OCCCC[C@@H](C)Oc3ccc(NC(=O)NC(C)C)cc3C(=O)N([C@H](C)CO)C[C@@H]2C)cc1
CO[C@@H]1CN(C)C(=O)c2cc(NS(=O)(=O)CC(F)(F)F)ccc2OC[C@H](C)N(Cc2ccccn2)C[C@H]1C
C[C@H](CO)N1C[C@H](C)[C@@H](CN(C)Cc2ccc(C(=O)Nc3ccccc3N)cc2)Oc2c(NS(=O)(=O)c3cn(C)cn3)cccc2C1=O
C[N+](C)(CCOc1ccccc1)Cc1ccccc1.O=C([O-])c1cc2ccccc2cc1O
N[C@@H]1CC[C@@H](CCn2cc(C3(O)CCCC3)nn2)O[C@H]1CO
Cc1noc(C)c1S(=O)(=O)N(C)C[C@H]1OCCCC[C@@H](C)Oc2ccc(NC(=O)Nc3ccc(F)cc3)cc2C(=O)N([C@@H](C)CO)C[C@@H]1C
COc1cc(Nc2nc3ccccc3nc2NS(=O)(=O)c2ccc(NC(=O)c3ccc(C)c(OC)c3)cc2)cc(OC)c1
O=C(O)c1cn(C2CC2)c2cc(N3CCNCC3)c(F)cc2c1=O
O=C1O[C@@H](c2ccccc2)[C@@H](c2ccccc2)N2[C@@H](c3ccccc3OCCO)[C@]3(C(=O)Nc4ccc(C#CC5=CCCCC5)cc43)[C@@H](C(=O)O)[C@H]12
COc1ccc(NC(=O)N(C)C[C@@H]2OCCCC[C@H](C)Oc3ccc(NS(=O)(=O)c4ccc(Cl)cc4)cc3C(=O)N([C@H](C)CO)C[C@H]2C)cc1
COC(=O)c1c(OC)cc2c(c1C)Oc1c(Cl)c(O)c(Cl)c(C)c1C(=O)O2
C[C@@H]1CN([C@@H](C)CO)C(=O)c2cc(NS(=O)(=O)c3cn(C)cn3)ccc2O[C@@H]1CN(C)S(=O)(=O)c1cccs1
COc1ccc(NC(=O)Nc2ccc3c(c2)C(=O)N([C@@H](C)CO)C[C@H](C)[C@@H](CN(C)S(=O)(=O)c2ccc(Cl)cc2)OCCCC[C@H](C)O3)cc1
C[C@H](O)C#Cc1ccc2c(c1)O[C@H](CN(C)C(=O)CN(C)C)[C@H](C)CN([C@H](C)CO)S2(=O)=O
C[C@H](CO)N1C[C@H](C)[C@H](CN(C)C(=O)Nc2ccc(C(F)(F)F)cc2)Oc2c(NS(C)(=O)=O)cccc2C1=O
C[C@@H]1CN([C@@H](C)CO)C(=O)Cc2cc(NC(=O)NC3CCCCC3)ccc2O[C@H]1CN(C)C(=O)Nc1ccc(C(F)(F)F)cc1
C[C@H](CO)N1C[C@H](C)[C@H](CN(C)C)OCCCC[C@H](C)Oc2ccc(NS(=O)(=O)c3cn(C)cn3)cc2C1=O
COc1cc2nc(N3CCCN(Cc4ccccc4)CC3)nc(NC3CCN(Cc4ccccc4)CC3)c2cc1OC
C(=N\n1cnnc1)/c1ccco1
Cc1onc(-c2ccccc2)c1C#N
CCCCC(=O)c1ccc(O)cc1
COc1ccc(C#Cc2ccc3c(c2)[C@@]2(C(=O)N3C(=O)N[C@@H](C)c3ccccc3)[C@H](c3ccc(OCCO)cc3)N3[C@H](c4ccccc4)[C@H](c4ccccc4)OC(=O)[C@H]3[C@@H]2C(=O)O)cc1
C[C@@H]1CN([C@H](C)CO)C(=O)c2cccc(NC(=O)Nc3ccc(C(F)(F)F)cc3)c2O[C@@H]1CN(C)C(=O)NC1CCCCC1
O=C(N[C@@H](c1ccc(-c2ccccc2)cc1)c1cnccn1)C1CCN(CCCOc2ccccc2)CC1
C[C@H](CO)N1C[C@H](C)[C@H](CN(C)S(C)(=O)=O)Oc2cc(C#Cc3ccc(F)cc3)ccc2S1(=O)=O
O=C(NC1CCCCCCC1)c1ccccc1-c1ccccc1
C[C@@H]1CN([C@H](C)CO)C(=O)c2cc(NS(=O)(=O)c3ccc(F)cc3)ccc2O[C@H]1CN(C)S(=O)(=O)c1cccs1
NC[C@@H]1O[C@H](O[C@H]2[C@@H](O)[C@H](O[C@@H]3[C@@H](O)[C@H](N)C[C@H](N)[C@H]3O[C@@H]3O[C@H](CO)[C@@H](O)C[C@H]3N)O[C@@H]2CO)[C@H](N)[C@@H](O)[C@@H]1O[C@H]1O[C@H](CO)[C@@H](O)[C@H](O)[C@@H]1O
CO[C@H]1CN(C)C(=O)c2ccc(NS(C)(=O)=O)cc2OC[C@H](C)N(C(=O)C2CCOCC2)C[C@H]1C
O=C(CN1C(=O)c2cccc3cccc(c23)C1=O)N1CCN(CCN2C(=O)[C@@H]3[C@@H](C2=O)[C@@H]2C=C[C@@H]3C2)CC1
C[C@@H]1CN([C@H](C)CO)C(=O)c2cc(NC(=O)C3CC3)ccc2O[C@@H]1CN(C)Cc1ccc(-c2ccccc2)cc1
CCCC(=O)Nc1ccc2c(c1)OC[C@@H](C)N(C(=O)Cc1cccnc1)C[C@@H](C)[C@H](OC)CN(C)C2=O
Cc1cc(C(=O)Nc2cccc3c2O[C@@H](CN(C)C(=O)Nc2c(C)noc2C)[C@H](C)CN([C@H](C)CO)C3=O)n(C)n1
C[C@@H]1CN([C@@H](C)CO)C(=O)c2cc(NC(=O)Nc3ccc(C(F)(F)F)cc3)ccc2O[C@@H](C)CCCCO[C@H]1CN(C)S(=O)(=O)c1cn(C)cn1
CO[C@H]1CN(C)C(=O)c2ccc(NC(=O)Nc3cccc(F)c3)cc2OC[C@H](C)N(C(=O)Nc2c(C)noc2C)C[C@@H]1C
C[C@H](O)C#Cc1cnc2c(c1)C(=O)N([C@@H](C)CO)C[C@H](C)[C@@H](CN(C)C(=O)Nc1ccc(C(F)(F)F)cc1)O2
C[C@H]1CN([C@@H](C)CO)C(=O)c2cc(NC(=O)Cn3cnnn3)ccc2O[C@@H]1CN(C)C(=O)Nc1ccccc1
C[C@H]1CN([C@@H](C)CO)C(=O)c2cccc(NS(C)(=O)=O)c2O[C@H]1CN(C)C(=O)Nc1ccc(C(F)(F)F)cc1
CC(C)(C)NCCCCOc1ccc(Cl)cc1C(C)(C)C
C=CC[C@H](CC(=O)NCCO)C(=O)N[C@H](COC(=O)[C@@H](CC=C)CC(=O)OC(C)(C)C)Cc1ccccc1
C[C@H]1CN([C@@H](C)CO)C(=O)Cc2cc(NC(=O)CCCCCC(=O)Nc3ccccc3N)ccc2O[C@H]1CN(C)Cc1ccc(C(F)(F)F)cc1
OC[C@H]1O[C@@H]2O[C@H]3[C@H](O)[C@@H](O)[C@@H](O[C@H]4[C@H](O)[C@@H](O)[C@@H](O[C@H]5[C@H](O)[C@@H](O)[C@@H](O[C@H]6[C@H](O)[C@@H](O)[C@@H](O[C@H]7[C@H](O)[C@@H](O)[C@@H](O[C@H]1[C@H](O)[C@H]2O)O[C@@H]7CO)O[C@@H]6CO)O[C@@H]5CO)O[C@@H]4CO)O[C@@H]3CO
O=C(C[C@@H]1CC[C@@H]2[C@H](COC[C@H](O)CN2C(=O)Nc2cccc(F)c2)O1)NCCCN1CCOCC1
COCC(=O)N(C)C[C@@H]1Oc2cc(C#CCN(C)C)ccc2S(=O)(=O)N([C@H](C)CO)C[C@@H]1C
CN(C)c1cc(NC(=O)CNC(C)(C)C)c(O)c2c1C[C@H]1C[C@H]3[C@H](N(C)C)C(=O)[C@@H](C(N)=O)C(=O)[C@@]3(O)C(=O)[C@H]1C2=O
C=CCNC(=O)[C@@H]1[C@H]2C(=O)O[C@H](c3ccccc3)[C@H](c3ccccc3)N2[C@H](c2ccc(O)cc2)[C@@]12C(=O)Nc1ccc(C#CC3=CCCCC3)cc12
C/C=C/c1ccc2c(c1)O[C@H](CN(C)Cc1ccc(C(=O)O)cc1)[C@@H](C)CN([C@H](C)CO)S2(=O)=O
CCOC(=O)CSc1nnc2c3sc4nc(N5CCOCC5)c5c(c4c3ncn12)CC(C)(C)OC5
CC1(C)SC2C(NC(=O)C(C(=O)[O-])c3ccsc3)C(=O)N2C1C(=O)[O-].[Na+].[Na+] (configuration not stated)
C[C@H]1CN([C@@H](C)CO)C(=O)c2cc(NC(=O)NC3CCCCC3)ccc2O[C@H]1CN(C)Cc1ccc(Cl)c(Cl)c1
COC1C=COC2(C)Oc3c(C)c(O)c4c(O)c(c(C=NN5CCN(C)CC5)c(O)c4c3C2=O)NC(=O)C(C)=CC=CC(C)C(O)C(C)C(O)C(C)C(OC(C)=O)C1C (configuration not stated)
C[C@@H]1CN([C@@H](C)CO)C(=O)CCCn2nncc2CO[C@H]1CN(C)C(=O)Nc1cccc(C(F)(F)F)c1
O=C(C[C@@H]1CC[C@H]2[C@@H](COC[C@@H](O)CN2C(=O)Nc2cccc(F)c2)O1)NCCCN1CCOCC1
C=CC[C@@H](CC(=O)N[C@H](CO)Cc1ccccc1)C(=O)N[C@H](C)COC(=O)[C@@H](CC=C)CC(=O)OC(C)(C)C
C[C@@H]1CN([C@H](C)CO)C(=O)Cc2cc(NC(=O)Nc3ccc(C(F)(F)F)cc3)ccc2O[C@@H]1CN(C)Cc1ccc(-c2ccccc2)cc1
C[C@H](CO)N1C[C@H](C)[C@H](CN(C)Cc2ccc(C(F)(F)F)cc2)Oc2ccc(NS(=O)(=O)c3ccc(Cl)cc3)cc2C1=O
COCCOC(=O)N1C(=O)[C@@]2(c3cc(C#CC4=CCCCC4)ccc31)[C@H](C(=O)N1CCN(c3ncccn3)CC1)[C@H]1C(=O)O[C@H](c3ccccc3)[C@H](c3ccccc3)N1[C@@H]2c1ccc(OCCO)cc1
C[C@@H]1CCCCO[C@@H](CN(C)C(=O)Nc2ccc(F)cc2)[C@H](C)CN([C@@H](C)CO)C(=O)c2cc(NC(=O)CCC(F)(F)F)ccc2O1
Cc1ccc(S(=O)(=O)Nc2ccc3c(c2)C(=O)N([C@H](C)CO)C[C@@H](C)[C@H](CN(C)Cc2ccc(C(F)(F)F)cc2)O3)cc1

Growth inhibition call, active:
C[C@H](CO)N1C[C@H](C)[C@H](CN(C)C(=O)Nc2ccc(C(F)(F)F)cc2)Oc2c(NC(=O)NC3CCCCC3)cccc2C1=O
O=C(C[C@@H]1CC[C@H]2[C@@H](COC[C@H](O)CN2C(=O)Nc2cccc(Cl)c2)O1)NCc1ccccc1F
Cn1cnc(CCNC(=O)C[C@@H]2CC[C@H]3[C@@H](COC[C@@H](O)CN3C(=O)Nc3ccc(C(F)(F)F)cc3)O2)c1
C[C@H](CO)N1C[C@H](C)[C@H](CN(C)CC2CCCCC2)Oc2ccc(NC(=O)Nc3ccc(C(F)(F)F)cc3)cc2C1=O
CON=C(C(=O)N[C@@H]1C(=O)N2C(C(=O)OCOC(=O)C(C)(C)C)=C(C=Cc3scnc3C)CS[C@H]12)c1csc(N)n1
Cn1cnc(CCNC(=O)C[C@H]2CC[C@@H]3[C@H](COC[C@H](O)CN3C(=O)Nc3ccc(C(F)(F)F)cc3)O2)c1
O=C(C[C@@H]1CC[C@H]2[C@@H](COC[C@@H](O)CN2C(=O)Nc2cccc(Cl)c2)O1)NCCCN1CCOCC1
FC(F)(F)c1cc(NC(=S)Nc2ccc(Br)cc2-c2nn[nH]n2)cc(C(F)(F)F)c1
C[C@@H]1CN([C@@H](C)CO)C(=O)c2cccc(NS(C)(=O)=O)c2O[C@@H]1CN(C)C(=O)Nc1ccc(C(F)(F)F)cc1
